Results published in PubChem BioAssay AID624156 (Broad Institute, 2012).
About 900 (2%) of roughly 46,000 compounds were called active. Another 1% or so got no clear call; they are omitted. This excerpt belongs to a sample that is enriched for actives. A number with no mark means an inactive call. No stated cut-off is given here; in the data, active means ROS induction above about 79% (passing the limit was not always enough); inconclusive means no clear call, values can overlap the other calls.

Experiment: ROS inducers in U2OS cancer cells, primary screen, cell-based, H2DCF-DA fluorescence (AID 624156);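 further: 0% = DMSO vehicle median and 100% = reference compound median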
Details: at 10 µM, hits give high values

SMILES | ROS induction (% of piperlongumine)
Cn1c(=O)c2c(nc(SCC(=O)NC(C)(C)C)n2Cc2ccccc2F)n(C)c1=O | 0.779%
COc1ccc(-c2cc(C(F)(F)F)nc(SCCC(=O)N(C)c3ccccc3)n2)cc1 | 33.5%
COCc1cc(C)nc2sc(C(N)=O)c(N)c12 | 10.2%
Fc1ccc(NCc2cn(-c3ccccc3)nc2-c2cccs2)c(F)c1 | -6.92%
C[C@@H]1CCCCO[C@@H](CN(C)S(=O)(=O)c2cccs2)[C@@H](C)CN([C@H](C)CO)C(=O)c2cc(NC(=O)Nc3ccc(F)cc3)ccc2O1 | 55.6%
C[C@@H]1CN([C@H](C)CO)C(=O)c2cc(NS(=O)(=O)c3cccs3)ccc2O[C@H]1CN(C)Cc1ccncc1 | 26%
C=CCn1c2ccccc2c2nnc(SCC(=O)N3c4ccccc4Sc4ccccc43)nc21 | 11.2%
Brc1ccc(CSc2c[nH]c3ccccc23)cc1 | -17.1%
O=C(CCCCC(=O)N/N=C/c1ccc[nH]1)NO | -11.8%
O=C(CSc1n[nH]c(-c2ccncc2)n1)Nc1ccccc1F | -7%
COC(=O)c1ccc(NCc2cc(O)ccc2O)cc1 | 10.2%
C[C@H](CO)N1C[C@H](C)[C@@H](CN(C)C(=O)Nc2ccc3c(c2)OCO3)Oc2c(cccc2N(C)C)C1=O | 6.93%
C[C@@H]1CN([C@H](C)CO)C(=O)c2cccc(NC(=O)c3nc4ccccc4s3)c2O[C@H]1CN(C)Cc1ccccc1 | 10.3%
C[C@H]1CN([C@@H](C)CO)C(=O)CCCn2cc(nn2)CO[C@H]1CN(C)S(=O)(=O)c1ccc2ccccc2c1 | 9.35%
CCOC(=O)c1nnn2c1nc(N1CCN(c3ccccc3)CC1)c1ccccc12 | 155% (active)
CC1CCN(C(=O)CCNS(=O)(=O)c2cccc3nsnc23)CC1 | -19.6%
COc1cc2c(cc1NC(=O)CCC1CCCCC1)oc1ccccc12 | -18.8%
O=C(CN(Cc1ccc(Cl)cc1Cl)S(=O)(=O)c1ccccc1)N1CCCC1 | -2.84%
O=C(NC1CCCCCCC1)c1cccs1 | -3.89%
CCN(CC)c1nc(C#N)nc(OC)n1 | 55.7%
Cc1noc(C)c1NC(=O)NCc1ccc2c(c1)OCO2 | -1.2%
O=C1O[C@@H](c2ccccc2)[C@@H](c2ccccc2)N2[C@@H](c3ccc(OCCO)cc3)[C@]3(C(=O)Nc4ccc(C#CCCO)cc43)[C@@H](C(=O)O)[C@H]12 | 0.895%
COc1ccc(C)cc1S(=O)(=O)N1CCN(C)CC1 | -20.4%
Cn1c(=NC(=O)CCOc2ccccc2)sc2cc(Br)ccc21 | 1.27%
C[C@@H]1CN([C@H](C)CO)C(=O)c2cccc(NS(=O)(=O)c3ccc(F)cc3)c2O[C@H]1CN(C)Cc1ccc(Oc2ccccc2)cc1 | 102% (active)
CCNC(=S)N1CCN(CCN=CC2=C(O)CC(c3ccccc3)CC2=O)CC1 (stereo not given) | -5.61%
CC(=O)Nc1ccc(Nc2c3c4c(cccc4[nH]c2=O)C(=O)c2ccccc2-3)cc1 | 105% (active)

SMILES | ROS induction (% of piperlongumine)
COc1ccc(S(=O)(=O)N(C)C)cc1 | -6.36%
C[C@H](CO)N1C[C@H](C)[C@@H](CN(C)Cc2ccc(C(=O)Nc3ccccc3N)cc2)Oc2c(NC(=O)C3CC3)cccc2C1=O | 101% (active)
C[C@H]1CN([C@@H](C)CO)C(=O)c2cc(NC(=O)Nc3ccccc3)ccc2O[C@@H]1CN(C)C(=O)Nc1ccccc1 | -12.6%
CC(C)C1N=C2c3ccccc3N=C(SCC(=O)c3ccc(Br)cc3)N2C1=O (stereo not given) | 63.2%
CCOC(=O)CCSc1nnc2c3ccccc3n(C)c2n1 | 39.9%
C[C@@H]1CN([C@@H](C)CO)C(=O)c2cc(NC(=O)CCCN(C)C)ccc2O[C@H]1CN(C)Cc1ccccc1 | -15.8%
Cn1c(=O)c2c(nc(SCC(=O)Nc3ccccc3F)n2Cc2ccccc2)n(C)c1=O | 11.1%
CC1CC(NC(=S)N(C)C)CC(C)(C)C1 (stereo not given) | -10.5%
Cc1noc(C)c1NC(=O)N(C)C[C@H]1Oc2ccc(NC(=O)C3CCCCC3)cc2CC(=O)N([C@@H](C)CO)C[C@H]1C | -5.41%
O=C1O[C@H](c2ccccc2)[C@H](c2ccccc2)N2[C@H]1[C@@H](C(=O)N1CCN(c3ncccn3)CC1)[C@]1(C(=O)Nc3ccccc31)[C@H]2c1ccc(OCCO)cc1 | 69.8%
COCCOC(=O)N1C(=O)[C@@]2(c3cc(C#CCC(C(=O)OC)C(=O)OC)ccc31)[C@H](c1ccc(OCCO)cc1)N1[C@H](c3ccccc3)[C@H](c3ccccc3)OC(=O)[C@H]1[C@@H]2C(N)=O | 166% (active)
CCOC(=O)c1nnn2c3ccccc3c(=O)n(C)c12 | 38.4%
Cc1ccc(S(=O)(=O)N(C)C[C@@H]2Oc3ccc(NC(=O)Cn4cnnn4)cc3CC(=O)N([C@H](C)CO)C[C@H]2C)cc1 | 101% (active)
CC(C)NC(=O)N(C)C[C@H]1Oc2ccc(NS(=O)(=O)c3cn(C)cn3)cc2CC(=O)N([C@@H](C)CO)C[C@H]1C | 1.5%
CCCC(O)C#Cc1cnc2c(c1)C(=O)N([C@H](C)CO)C[C@H](C)[C@H](CN(C)S(=O)(=O)c1ccc(C#N)cc1)O2 (stereo not given in full) | -0.235%
C[C@H]1CN([C@@H](C)CO)C(=O)Cc2cc(NS(=O)(=O)c3cccs3)ccc2O[C@H]1CN(C)Cc1ccncc1 | -8.79%
O=[N+]([O-])c1ccc(NCCNc2nc3ccccc3nc2N2CCOCC2)cc1 | 61%
COc1ccc(OC)c(NC(=O)CSc2n[nH]c(-c3ccncc3)n2)c1 | 148% (active)
C[C@H](CO)N1C[C@H](C)[C@H](CN(C)C(=O)Nc2ccc3c(c2)OCO3)Oc2ncc(C#Cc3cccc(F)c3)cc2C1=O | 93.9% (active)
Cc1ccc(S(=O)(=O)N(C)C[C@H]2Oc3ccc(NC(=O)Cc4cn(C)c5ccccc45)cc3CC(=O)N([C@@H](C)CO)C[C@H]2C)cc1 | 109% (active)
C[C@@H]1CCCCO[C@@H](CN(C)Cc2ccncc2)[C@@H](C)CN([C@H](C)CO)C(=O)c2cc(NS(=O)(=O)c3cccs3)ccc2O1 | 104% (active)
COC(=O)[C@]1(Cc2ccccc2CN=[N+]=[N-])N=C(c2ccc(OCCCO)cc2)O[C@@H]1c1ccccc1CN=[N+]=[N-] | 86.1% (active)
C[C@@H]1CCCCO[C@@H](CN(C)S(=O)(=O)c2cccs2)[C@@H](C)CN([C@H](C)CO)C(=O)c2cc(NC(=O)Nc3ccc4c(c3)OCO4)ccc2O1 | 91.3% (active)
CCC(=O)Nc1ccccc1C(=O)Nc1ccccc1 | 10.3%
COCCCNC(=O)[C@@]1(Cc2ccccc2)COC(c2ccc(OCCCO)cc2)=N1 | 11.7%
O=C(CCCn1c(=O)c2cccn2c2ccccc21)N1CCCCC1 | -0.17%
C[C@@H]1CN([C@@H](C)CO)C(=O)c2cc(NC(=O)C3CC3)ccc2O[C@H]1CN(C)C | -0.632%

SMILES | ROS induction (% of piperlongumine)
C[C@@H]1CN([C@H](C)CO)C(=O)c2cc(NC(=O)Nc3ccccc3)ccc2O[C@H]1CN(C)S(=O)(=O)c1ccc(F)cc1 | 9.94%
O=C1CSc2ccccc2N1Cc1ccc(Cl)cc1 | 2.65%
Cc1ccc2nc(C)c3c(c2c1)N(c1ccccc1)CC3 | 50.9%
FC(F)(F)c1cccc(NC(=S)Nc2cc(-c3cccs3)[nH]n2)c1 | -6.71%
COC(=O)c1c(C)nc(C)c(C(=O)OC)c1-c1csc(S(=O)(=O)/N=C/N(C)C)c1 | -10.2%
CCOc1ccc2c(=O)c(Oc3ccccc3Br)coc2c1 | 0.931%
Cc1ccc2nc(Nc3ccccc3)cc(C)c2c1 | 178% (active)
O=C(c1cncc(NS(=O)(=O)c2ccc(Cl)cc2)c1)N1CCN(Cc2ccccc2)CC1 | 41.7%
Cc1c(C(=O)N(Cc2ccccc2)Cc2cccnc2)cnn1-c1ccc(F)cc1 | -9.45%
Cc1sc2ncnc(SCC(=O)Nc3ccccc3)c2c1-c1ccccc1 | -2.63%
NS(=O)(=O)c1ccc(CCNC2=CC(=O)OC23CCCCC3)cc1 | -9.03%
CC1CCC(NC(=O)c2ccccc2C(=O)O)CC1 (stereo not given) | -7.64%
Cc1noc(C)c1NC(=O)Nc1ccc2c(c1)CC(=O)N([C@H](C)CO)C[C@@H](C)[C@@H](CN(C)Cc1ccc(C(F)(F)F)cc1)O2 | 6.6%
C[C@H](CO)N1C[C@H](C)[C@H](CN(C)C(=O)Nc2ccc3c(c2)OCO3)Oc2ncc(Br)cc2C1=O | 2.65%
CC(=O)Nc1ccc(NC(=O)CN(c2ccccc2Br)S(C)(=O)=O)cc1 | -14%
Cc1noc(C)c1NC(=O)Nc1ccc2c(c1)C(=O)N([C@H](C)CO)C[C@@H](C)[C@H](CN(C)Cc1ccncc1)O2 | -4.05%
CNC[C@H]1Oc2ccc(NS(=O)(=O)c3cn(C)cn3)cc2C(=O)N([C@@H](C)CO)C[C@@H]1C | 5.85%
CNC[C@@H]1Oc2c(NC(=O)Nc3ccccc3)cccc2C(=O)N([C@@H](C)CO)C[C@@H]1C | -4.47%
C[C@@H]1CN([C@H](C)CO)C(=O)c2cc(NC(=O)Nc3ccc(C(F)(F)F)cc3)ccc2O[C@H]1CN(C)C(=O)Nc1ccccc1 | 23.2%
C=CCn1c2ccccc2c2nnc(SCCCC(=O)c3ccc(F)cc3)nc21 | 81.9% (active)
CC(C)c1ccc(N2C(=O)CSCC2(C(=O)NC2CCCCC2)c2ccc(Cl)cc2)cc1 (stereo not given) | -3.88%
C[C@@H]1CN([C@H](C)CO)C(=O)c2cc(NS(=O)(=O)c3ccc(F)cc3)ccc2O[C@H]1CN(C)C(=O)Nc1cccc2ccccc12 | 6.38%
COc1ccc(/C=C(/NC(=O)c2ccccc2)C(=O)N2CC3(C)CC2CC(C)(C)C3)cc1 (stereo not given) | 1.8%
COC(=O)c1ccc(-c2ccco2)n1CC(=O)NC1CCCC1 | -2.05%
Cc1ccc(Nc2nc(C)cc(C)c2C(N)=O)cc1 | 19.7%
[N-]=[N+]=Nc1ccccc1C[C@@]1(C(=O)NCc2ccccc2)N=C(c2ccc(OCCCO)cc2)O[C@@H]1c1ccccc1 | 30.8%
